About 2,400 (0.67%) of roughly 360,000 compounds were called active. Only a selection was taken, and actives are over-represented in it overall. A number with no mark means an inactive call.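 Rule for the calls: active = compounds whose normalised, plate-corrected inhibition of enzyme fluorescence in the single-dose primary screen is 50% or more; inactive = the rest.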
biological target: Fatty acid synthase (Homo sapiens) (UniProt P49327); assay: inhibition of human FAS-TE enzyme activity – biochemical, fluorescence intensity, uHTS, primary screen (AID 602261); conditions: recombinant FAS-TE, OMFH fluorogenic substrate, fluorescence endpoint; at 15 µM; hits give high values;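 note: 0% = DMSO with enzyme and 100% = substrate without enzyme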
Sequence (P49327 whole entry, looked up): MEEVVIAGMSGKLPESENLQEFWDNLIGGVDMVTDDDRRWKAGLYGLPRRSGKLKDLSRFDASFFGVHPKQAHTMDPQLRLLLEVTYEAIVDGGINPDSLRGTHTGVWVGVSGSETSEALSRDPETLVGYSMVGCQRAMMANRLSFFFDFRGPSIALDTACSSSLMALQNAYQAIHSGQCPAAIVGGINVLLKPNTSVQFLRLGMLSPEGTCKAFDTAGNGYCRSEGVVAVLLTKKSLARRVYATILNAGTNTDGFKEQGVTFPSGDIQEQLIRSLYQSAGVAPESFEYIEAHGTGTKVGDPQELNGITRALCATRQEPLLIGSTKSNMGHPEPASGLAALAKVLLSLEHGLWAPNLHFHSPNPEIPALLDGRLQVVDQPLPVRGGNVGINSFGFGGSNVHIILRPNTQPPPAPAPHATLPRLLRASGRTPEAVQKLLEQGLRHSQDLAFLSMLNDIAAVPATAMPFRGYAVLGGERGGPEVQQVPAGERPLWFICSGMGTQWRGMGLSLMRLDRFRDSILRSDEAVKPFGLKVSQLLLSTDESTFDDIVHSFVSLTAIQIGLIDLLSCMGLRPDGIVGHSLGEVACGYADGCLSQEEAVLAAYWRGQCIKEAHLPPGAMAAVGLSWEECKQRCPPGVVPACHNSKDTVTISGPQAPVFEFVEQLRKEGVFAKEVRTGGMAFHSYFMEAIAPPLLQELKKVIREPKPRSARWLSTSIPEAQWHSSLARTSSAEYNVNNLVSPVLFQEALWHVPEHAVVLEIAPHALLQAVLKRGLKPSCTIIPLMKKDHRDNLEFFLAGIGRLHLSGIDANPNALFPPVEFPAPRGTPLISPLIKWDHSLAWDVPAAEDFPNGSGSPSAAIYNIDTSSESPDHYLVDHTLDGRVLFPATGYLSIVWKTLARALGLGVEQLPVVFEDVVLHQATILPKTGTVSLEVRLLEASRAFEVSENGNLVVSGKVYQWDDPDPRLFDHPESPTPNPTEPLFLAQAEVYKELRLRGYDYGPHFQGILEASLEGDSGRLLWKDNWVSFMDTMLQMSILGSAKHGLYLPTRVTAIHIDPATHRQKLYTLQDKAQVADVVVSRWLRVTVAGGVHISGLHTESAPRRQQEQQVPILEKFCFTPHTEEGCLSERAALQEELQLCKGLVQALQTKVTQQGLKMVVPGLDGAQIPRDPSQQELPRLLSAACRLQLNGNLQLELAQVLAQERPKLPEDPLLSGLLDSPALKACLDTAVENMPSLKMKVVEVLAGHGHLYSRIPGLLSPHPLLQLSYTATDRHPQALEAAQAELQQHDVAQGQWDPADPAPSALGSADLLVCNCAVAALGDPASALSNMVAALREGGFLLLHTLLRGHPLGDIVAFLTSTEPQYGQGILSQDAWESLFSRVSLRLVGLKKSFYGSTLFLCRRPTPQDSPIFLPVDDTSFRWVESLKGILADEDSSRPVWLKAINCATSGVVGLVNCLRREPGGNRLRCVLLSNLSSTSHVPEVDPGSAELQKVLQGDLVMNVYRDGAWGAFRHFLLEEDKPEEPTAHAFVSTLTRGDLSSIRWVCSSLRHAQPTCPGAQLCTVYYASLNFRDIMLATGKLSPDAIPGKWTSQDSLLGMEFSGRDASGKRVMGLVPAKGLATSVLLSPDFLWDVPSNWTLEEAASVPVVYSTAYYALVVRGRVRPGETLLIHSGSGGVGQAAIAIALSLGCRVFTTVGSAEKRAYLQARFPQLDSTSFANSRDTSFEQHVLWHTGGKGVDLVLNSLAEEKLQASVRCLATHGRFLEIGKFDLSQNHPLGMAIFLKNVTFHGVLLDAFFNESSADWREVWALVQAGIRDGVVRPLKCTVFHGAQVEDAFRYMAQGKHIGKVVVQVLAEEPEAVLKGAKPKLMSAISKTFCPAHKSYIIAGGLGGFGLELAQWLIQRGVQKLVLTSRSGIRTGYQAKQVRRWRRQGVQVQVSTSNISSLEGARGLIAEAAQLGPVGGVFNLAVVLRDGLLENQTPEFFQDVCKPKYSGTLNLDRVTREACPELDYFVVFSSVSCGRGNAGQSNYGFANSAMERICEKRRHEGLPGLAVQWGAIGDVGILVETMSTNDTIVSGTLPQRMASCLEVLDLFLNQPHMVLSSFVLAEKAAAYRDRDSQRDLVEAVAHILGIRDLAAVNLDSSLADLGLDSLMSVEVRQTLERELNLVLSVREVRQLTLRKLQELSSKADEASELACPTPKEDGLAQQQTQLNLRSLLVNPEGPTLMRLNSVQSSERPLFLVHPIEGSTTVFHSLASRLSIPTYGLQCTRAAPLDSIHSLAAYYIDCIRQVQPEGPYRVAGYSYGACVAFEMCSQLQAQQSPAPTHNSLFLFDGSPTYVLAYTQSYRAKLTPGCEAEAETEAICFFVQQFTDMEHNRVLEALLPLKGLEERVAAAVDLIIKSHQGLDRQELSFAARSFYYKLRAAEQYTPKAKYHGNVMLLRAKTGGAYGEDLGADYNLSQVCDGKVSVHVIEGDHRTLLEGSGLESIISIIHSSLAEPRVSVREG

SMILES	inhibition
CCOC(=O)c1cc(-c2ccc(F)cc2)n(CC(=O)NCc2ccccn2)c1C	-7.6%
CC1c2nc3ccccc3n2C(CC(=O)NCCCN2CCOCC2)C(=O)N1Cc1ccccc1 (stereo not drawn)	-2.2%
Cc1ccc(S(=O)(=O)N(CC(O)CN2CCCCC2)c2cccc([N+](=O)[O-])c2)cc1 (stereo not drawn)	2.6%
COc1ccc(Nc2ncc(F)c(N3CCOCC3)n2)cc1	-0.3%
CC1(c2ccccc2Cl)NC(=O)N(CC(=O)NC(=O)NCc2ccco2)C1=O (stereo not drawn)	-2.3%
NS(=O)(=O)c1ccc(N=Cc2ccc(Br)s2)cc1	-8.2%
COCc1c(N)c(C)nc(Cl)c1C#N	-5.4%
CN(C)CCNc1ccc(-c2n[nH]c(=O)c3ccccc23)cc1[N+](=O)[O-]	-2.9%
COc1ccc(S(=O)(=O)N(CCCN2CCCC2=O)Cc2cc3c(C)ccc(C)c3[nH]c2=O)cc1	-3%
COc1ccc(S(=O)(=O)N2CCOCC2)cc1NC(=O)c1ccc(OCC(C)C)c(OC)c1	27.8%
CC(C)c1ccc(C(=O)OC2CCOC2=O)cc1 (stereo not drawn)	-2.3%
CC(C)(C)NC(=O)NC(=O)COC(=O)Cc1ccc(Cl)cc1Cl	69.5% (active)
CCCCN(CC(=O)Nc1cccc(S(=O)(=O)N2CCCC2)c1)Cc1nc2ccccc2c(=O)[nH]1	8.2%
Cc1cccc(C(=O)OCC(=O)NC(C)C2CC3CCC2C3)c1O (stereo not drawn)	20.1%
C[n+]1cc(-c2ccccc2)oc1-c1ccccc1	-4.9%
CC1CCCCC1NC(=O)C1CCCN1S(=O)(=O)c1cccc2nsnc12 (stereo not drawn)	-4.8%
CCN1CCN(c2nc(Nc3cc(OC)ccc3OC)nc(Nc3cc(OC)ccc3OC)n2)CC1	32.9%
CCc1ccc(C(=O)OCC(=O)Nc2cccc(S(=O)(=O)NC3=NCCCCC3)c2)cc1	1.8%
COc1ccc2[nH]c3c(c2c1)CCN1C(=O)C(CC(=O)NCCCN(C)C)C[C@H](C(=O)N2CCOCC2)[C@@]31CCC1CCCC1 (stereo partly drawn)	43.3%
COc1cccc(CNS(=O)(=O)c2cc3c(cc2C)n(C)c(=O)c(=O)n3C)c1	-4.2%

SMILES	inhibition
COc1ccc(C(=O)NN2C(=O)C3C(c4ccccc4)C=CC(c4ccccc4)C3C2=O)cc1 (stereo not drawn)	33.6%
Cc1cccc(OCC(=O)OCC(=O)Nc2ccc(Cl)cn2)c1	-6.1%
CCN(CC)c1ccc(S(=O)(=O)N2CCOCC2)cc1NC(=O)CSc1cccc[n+]1[O-]	-33.9%
CSCCC(NC(=O)COc1ccccc1)C(=O)OCc1ccc(Cl)cc1 (stereo not drawn)	24.4%
COc1ccc(C2CC(=O)n3c(nc4ccccc43)S2)cc1OC (stereo not drawn)	-161%
CN1C(C(=O)NCc2ccco2)CC2Cn3c(nc4ccccc43)C21 (stereo not drawn)	-11.9%
O=C(COC(=O)Cc1ccc([N+](=O)[O-])cc1)NC1CCCCCC1	22.7%
Cc1ccc(NC(=O)N2CCC(O)(c3cccnc3)CC2)cc1	-3.3%
CCc1ccc([C@@H]2CC(=O)[C@@H]3CN(S(=O)(=O)c4ccc(C)cc4)[C@H](c4ccc(Cl)cc4)C[C@@H]3N2S(=O)(=O)c2ccc(C)cc2)cc1	12.7%
O=C(/C=C/c1cccc([N+](=O)[O-])c1)N1CCN(Cc2ccccc2)CC1	69.8% (active)
O=C(COC(=O)c1ccccc1Cl)NC1CCCCCCC1	8.2%
O=S1(=O)N=C(N(CCO)/N=C/c2ccccc2F)c2ccccc21	0.1%
COc1cc2c(=O)n(C)c3ccccc3c2cc1OC	-3.2%
Nc1ccc(SCCN2C(=O)c3ccccc3C2=O)cc1	-1.7%
CCCN1Cc2cccc(C(=O)Nc3ccc(S(=O)(=O)N4CCCCCC4)cc3)c2C1=O	54.7% (active)
CSCCC(NC(=O)COc1ccccc1)C(=O)OCC(=O)c1cc2ccccc2o1 (stereo not drawn)	70.7% (active)
COCCCNC(=O)CNC(=O)c1nn(-c2ccc(OC)cc2)c(=O)c2ccccc12	-6.6%
CC1(C)CC(=O)c2c(n(S(=O)(=O)c3ccccc3)c3ccc(NS(=O)(=O)c4ccccc4)cc23)C1	79.6% (active)
COc1ccc(NC(=O)CNc2cc(S(=O)(=O)N3CCOCC3)ccc2N2CCOCC2)c(OC)c1	-2.5%
CC(C)(C)NC(=O)NC(=O)COC(=O)Cc1c(F)cccc1Cl	4.6%

SMILES	inhibition
CC(C=Cc1ccccc1)=NNS(=O)(=O)c1ccc([N+](=O)[O-])cc1	58.3% (active)
Cc1ccc(CNC(=O)C2CC(c3ccccc3[N+](=O)[O-])=NO2)o1 (stereo not drawn)	-5.1%
Cc1ccc([C@@H]2CC(=O)[C@@H]3CN(S(=O)(=O)c4ccc(C)cc4)[C@H](c4ccccc4F)C[C@@H]3N2S(=O)(=O)c2ccc(Cl)cc2)cc1	12.3%
COc1cccc2c1CCC(NC(C)=O)C2=O (stereo not drawn)	-7.2%
O=C(NC1CCCCC1)C1CC(=O)N(CCc2ccccc2)C1 (stereo not drawn)	-6.1%
Fc1ccc(-c2csc(-c3ccc(C4SCCS4)cc3)n2)cc1F	33%
O=C(NC(Nc1nc2ccc([N+](=O)[O-])cc2s1)(C(F)(F)F)C(F)(F)F)c1ccccc1	10.8%
COc1cc(C(O)c2nc(-c3cnn(C)c3)cs2)ccc1F (stereo not drawn)	-5.1%
O=C(NC(C(=O)NCCN1CCOCC1)C12CC3CC(CC(C3)C1)C2)C1CCCCC1 (stereo not drawn)	-6.3%
COc1ccc([N+](=O)[O-])cc1NC(=O)CC1SC(=Nc2cccc(C)c2C)N(/N=C(\C)c2ccc(C)cc2)C1=O (stereo not drawn)	75.8% (active)
Cc1ccc(C)c(NC(=O)CSc2nc3c(oc4ccccc43)c(=O)n2-c2ccccc2)c1	62.3% (active)
Cc1ccc2cc3cc(C(=O)N4CCCCCC4)oc3nc2c1	77.7% (active)
Cc1ccc(Oc2cc(NC(=O)CCCn3nc(C)c([N+](=O)[O-])c3C)cc([N+](=O)[O-])c2)cc1	30.9%
COc1cc(/C=C(/NC(=O)c2ccc(Cl)cc2Cl)C(=O)O)cc(OC)c1OC	0.9%
Cc1ccc(NC(=O)N2CCSc3ccccc32)cc1	3.8%
Cc1ccc(NC(=O)CSc2nnc(CNC(=O)c3ccccc3F)o2)cc1	-4.2%
COc1ccc(NS(=O)(=O)c2cc(NC(=O)/C=C/c3cc(OC)c(OC)c(OC)c3)ccc2N2CCCCC2)cc1	50.6% (active)
CC(=O)c1ccc(S(=O)(=O)N2CCN(c3nc4c(C)c(C)ccc4cc3C#N)CC2)cc1	61.5% (active)
